Assay outcomes from PubChem.
Sampled rows, rich in hits. Any-hit rate of the full collection: about 32%.
CYP2C19 inh = inhibitors of human CYP2C19; CYP2C19 Supersomes, luciferin-H EGE luminescence, 30 min; hit rate 21% among 96,000; inhibition, % at 5 µM; P33261;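 active = CYP2C19 inhibition above a set limit at 5 µM in the primary screen, cut at about 50% in these data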;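 also: plate controls were negative control wells for no effect and 2.5 mM tranylcypromine positive control for full effect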
PostGolgi ctrl = yeast control strain growth, post-Golgi counter-screen; efflux-deficient yeast background strain, growth absorbance A615, 16 h; inhibition, % at 10 µM; hit rate 5% among 98,000; AID 738
CYP2C19 act = activators of human cytochrome P450 2C19; recombinant CYP2C19, luciferin-H EGE luminescence; stronger effect = higher value; 0 = fully inhibited enzyme, 1 = untreated enzyme; activation factor at 5 µM; P33261; AID 1025; 96,000 tested, under 10 active;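 active = activation factor of at least 2 at 5 µM in the primary screen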;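 also: 0 = wells with 2.5 mM tranylcypromine and 1 = vehicle-only wells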
CYP2C9 activ = increases human cytochrome P450 2C9 activity; P11712; recombinant CYP2C9, luciferin-H conversion, luminescence; stronger effect = higher value; factor 1 = untreated enzyme, 0 = blocked; activation factor at 5 µM; hit rate 1.4% among 96,000; AID 1024;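 active = activation factor of 2 or more for CYP2C9 at a 5 µM dose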;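 also: 0 = sulfaphenazole-blocked wells and 1 = vehicle-only wells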
Target sequence (P11712 whole entry, looked up): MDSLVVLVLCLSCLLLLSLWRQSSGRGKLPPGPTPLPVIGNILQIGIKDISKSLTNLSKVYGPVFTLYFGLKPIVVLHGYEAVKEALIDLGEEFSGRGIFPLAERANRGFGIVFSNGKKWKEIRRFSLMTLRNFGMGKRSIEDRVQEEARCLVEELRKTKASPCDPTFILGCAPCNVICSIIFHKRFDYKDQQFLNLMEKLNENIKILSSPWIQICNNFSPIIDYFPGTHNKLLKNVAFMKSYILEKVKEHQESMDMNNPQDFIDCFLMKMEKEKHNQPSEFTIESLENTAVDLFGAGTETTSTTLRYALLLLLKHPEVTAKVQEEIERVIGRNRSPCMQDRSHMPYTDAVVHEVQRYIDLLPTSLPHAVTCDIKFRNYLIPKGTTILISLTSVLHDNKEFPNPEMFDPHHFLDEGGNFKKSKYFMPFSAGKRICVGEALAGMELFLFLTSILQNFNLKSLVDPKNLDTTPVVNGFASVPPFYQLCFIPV
PostGolgi yeast = growth inhibition of a yeast mutant, post-Golgi transport screen | post-Golgi transport phenotypic cell assay | inhibition, % at 10 µM | hit rate 0.9% among 98,000;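 also: yeast cells grown in 1536-well plates; yeast grown about 18 h at 30C before absorbance read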
CYP2C9 inhib = blocks human cytochrome P450 2C9 | CYP2C9 Supersomes, luciferin-H conversion, luminescence | hit rate 20% among 96,000 | inhibition, % at 5 µM | P11712;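 active = blocking of liver enzyme CYP2C9 beyond about 50% at 5 µM, limit read from the data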
* = called active by the depositor; / = not tested or not shown. Rule as the data show it, unless noted: active = inhibition above about 30%; inactive = the rest.

SMILES	CYP2C19 inh	PostGolgi ctrl	CYP2C19 act	CYP2C9 activ	PostGolgi yeast	CYP2C9 inhib
O=C(NC1CC2CCCC(C1)N2C(=O)Nc1ccccc1)c1ccncc1 (centres undefined)	92*	6	0.1	0.6	2	40
CCOC(=O)c1cc(C#N)c(SCC(=O)c2cc(C#N)c(SC)nc2C)nc1C	45	/	0.5	0	/	99*
CN(C)S(=O)(=O)N1CCN(S(=O)(=O)c2ccccc2)CC1	80*	1	0.2	0.4	-7	58*
C=CCc1cccc2cc(C(=O)N(C)C)c(=O)oc12	18	-9	0.8	3*	-5	-204
CN(C)c1ccc(C(=S)N2CCN(c3ccccc3)CC2)cc1	49	10	0.5	0.9	-2	14
CSc1ncc(Cl)c(C(=O)Nc2sc3c(c2C(=O)NCc2ccco2)CCCC3)n1	5	4	0.9	0.7	-3	28
Cc1ccc(S(=O)(=O)NC(=NCC(=O)O)c2ccc(F)cc2)cc1	-15	14	1.1	1	-2	-5
CCC(=O)Nc1nc2nc(-c3ccccc3)cc(-c3ccccc3)n2n1	-1	7	1	0.8	8	22
CCCn1cc(SCC(=O)NCC2CCCO2)c2ccccc21 (centres undefined)	39	2	0.6	1.5	7	-52
O=C(CSc1ccc2c(c1)OCCO2)Nc1ccc(Cl)cn1	71*	3	0.3	0.7	-2	26
Cc1ccc(-n2[nH]c(C)c(/C=N/n3c(C)nc4ccccc4c3=O)c2=O)cc1	30	9	0.7	0.4	5	55*
Cc1cc(C)c2cc(C#N)c(NCCOC(=O)c3ccccc3C)nc2c1	62*	-2	0.4	0.3	0	68*
CC1Cc2nc(SCC(=O)c3ccccc3)n(Cc3ccccc3)c(=O)c2S1 (centres undefined)	47	23	0.5	0	2	97*
COc1ccc(CN(C(=O)CSc2nnc(-c3ccccc3F)o2)c2ccc(F)cc2)cc1	62*	13	0.4	0.2	26	76*
Cc1csc2nc(CNC(=O)c3cccc(C(F)(F)F)c3)cn12	14	6	0.9	2*	-3	-102
CC(C)(C)c1nnc2sc(SCC(=O)N3CCCc4ccccc43)nn2c1=O	71*	25	0.3	0.6	0	41
CCOC(=O)c1nnn(-c2nonc2N)c1-c1cccs1	68*	3	0.3	1	0	4
COc1ccc(-c2csc(N(CC3CCCO3)C(=O)c3ccco3)n2)cc1 (centres undefined)	-6	24	1.1	1	18	-1
O=C(COC(=O)c1ccccn1)Nc1cc(Cl)ccc1Cl	20	0	0.8	1	0	-5
CC(=O)Nc1c(O)n(C)c2ccccc12	5	0	0.9	1	15	1
Cc1ccc(C)c(N2C(=O)CN=C2Nc2ccccc2Cl)c1	45	13	0.6	0.6	-5	44
COC(=O)C(CCSC)NC(=O)CNS(=O)(=O)c1ccc(Cl)cc1 (centres undefined)	21	13	0.8	0.8	-21	22
CC1CCCN(S(=O)(=O)c2cc(Cl)ccc2Cl)C1 (centres undefined)	96*	1	0	2.4*	5	-142
CCCCCOC(=O)CSc1nnc(-c2ccccc2)c(=O)[nH]1	24	6	0.8	0.4	-1	60*
O=C(Cn1c(-c2ccccc2)noc1=O)Nc1ccc(S(=O)(=O)N2CCOCC2)cc1	23	-1	0.8	0.3	1	73*
SMILES	CYP2C19 inh	PostGolgi ctrl	CYP2C19 act	CYP2C9 activ	PostGolgi yeast	CYP2C9 inhib
CCOc1ccc2[nH]c(O)c(NC(C)=O)c2c1	-12	-3	1.1	1.1	3	-7
CCCCC(CC)CNC(=O)c1ccc2c(c1)OCO2 (centres undefined)	27	22	0.7	0.5	15	48
O=C(Nc1nonc1NC(=O)C1CCCCC1)C1CCCCC1	14	9	0.9	0.7	2	27
COc1ccc2nc(Nc3ccc4c(c3)OCO4)sc2c1	65*	11	0.3	0.8	3	21
COc1ccc(S(=O)(=O)Nc2ccc(F)cc2)cc1N(C)S(=O)(=O)c1ccc(Cl)cc1	52*	2	0.5	0.3	2	67*
CCC(C)Oc1cccc(OCCCCN2C(=O)NC(C)(C)C2=O)c1 (centres undefined)	72*	14	0.3	0.4	1	59*
O=C(COc1ccc(Cl)cc1)Nc1ccc(N2CCN(C(=O)c3ccco3)CC2)cc1	51*	13	0.5	0.7	88*	32
COCCn1c(SCC(=O)NCC2CCCO2)nc2c(c1=O)SC(C)C2 (centres undefined)	-4	5	1	1	4	-2
Cc1cccc(/N=C/c2c(O)c3ccccc3oc2=O)n1	16	3	0.8	1	-7	-2
CCc1cccc(NC2c3ccccc3C(=O)N2c2cccnc2)c1 (centres undefined)	97*	-1	0	0.5	-1	53*
CCn1cc(C(=O)NCCCN2CCC(C)CC2)c2cc(OC)c(OC)cc2c1=O	-2	-3	1	1	-1	1
CS(=O)(=O)c1cccc(C(=O)NC(c2ccccc2)c2ccccc2)c1	75*	3	0.3	0	-1	97*
Cc1c(C(=O)COC(C)(C)C)[nH]c2ccccc12	55*	6	0.5	1.1	-24	-8
CC(=O)NC1=C(C#N)C(c2ccccc2)c2c(ccc3ccccc23)O1 (centres undefined)	91*	24	0.1	0	-8	95*
COC(=O)C1CCCN1C(=O)c1cccs1 (centres undefined)	17	0	0.8	0.8	3	16
COc1ccc(CNc2nc(NCc3ccc(OC)cc3)n(C(=O)c3ccccc3[N+](=O)[O-])n2)cc1	40	16	0.6	0.3	4	70*
COc1cc(S(=O)(=O)n2nc(C)cc2C)c(OC)cc1Cl	83*	3	0.2	0.7	-2	29
CCOC(=O)CS(=O)(=O)c1ccccc1	-8	9	1.1	1.1	0	-14
NCCCCCc1nnc(SCc2ccccc2Cl)o1	72*	17	0.3	0.8	-2	15
CC1(C)N=C(/C=N/O)CN1O	-14	12	1.1	1.1	2	-14
CCS(=O)(=O)NCCc1cc2ccc(C)cc2[nH]c1=O	-2	8	1	1.1	18	-13
COc1ccc(Cc2noc(-c3ccc(OC)c(OC)c3)n2)cc1OC	19	22	0.8	0.7	26	34
CCn1c(SCc2cccc(C)c2)nnc1-c1ccccc1	97*	13	0	1	8	5
